Here are results for 50 sequences from the supplement of paper PMC3545927.

In the experiment the target is furin, P09958. In words: furin cleavage Z-score vs untreated control; higher = more cleavage, active = 3.5 or more, inactive = 1 or less, 8 variable residues between constant flanks. The method in brief:
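Purified furin cleaved 8-mer peptides that were fused to a cDNA oligonucleotide and held on magnetic beads by their N-terminus. Each 0.01 ml reaction used a 1:10 enzyme:substrate ratio in 50 mM HEPES pH 7.5 with CaCl2 and NaCl and ran 7.5, 15 or 30 min. Released DNA was adapter-tagged by PCR and sequenced, and read counts gave abundance. The cleavage Z-score came from log counts against furin-free reactions, lowess-adjusted and scaled by median absolute deviation.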

This is one part of the list. How many sequences the whole screen found active is unknown.

Sequence of furin, P09958 (P09958 whole entry, the tested form may be a part): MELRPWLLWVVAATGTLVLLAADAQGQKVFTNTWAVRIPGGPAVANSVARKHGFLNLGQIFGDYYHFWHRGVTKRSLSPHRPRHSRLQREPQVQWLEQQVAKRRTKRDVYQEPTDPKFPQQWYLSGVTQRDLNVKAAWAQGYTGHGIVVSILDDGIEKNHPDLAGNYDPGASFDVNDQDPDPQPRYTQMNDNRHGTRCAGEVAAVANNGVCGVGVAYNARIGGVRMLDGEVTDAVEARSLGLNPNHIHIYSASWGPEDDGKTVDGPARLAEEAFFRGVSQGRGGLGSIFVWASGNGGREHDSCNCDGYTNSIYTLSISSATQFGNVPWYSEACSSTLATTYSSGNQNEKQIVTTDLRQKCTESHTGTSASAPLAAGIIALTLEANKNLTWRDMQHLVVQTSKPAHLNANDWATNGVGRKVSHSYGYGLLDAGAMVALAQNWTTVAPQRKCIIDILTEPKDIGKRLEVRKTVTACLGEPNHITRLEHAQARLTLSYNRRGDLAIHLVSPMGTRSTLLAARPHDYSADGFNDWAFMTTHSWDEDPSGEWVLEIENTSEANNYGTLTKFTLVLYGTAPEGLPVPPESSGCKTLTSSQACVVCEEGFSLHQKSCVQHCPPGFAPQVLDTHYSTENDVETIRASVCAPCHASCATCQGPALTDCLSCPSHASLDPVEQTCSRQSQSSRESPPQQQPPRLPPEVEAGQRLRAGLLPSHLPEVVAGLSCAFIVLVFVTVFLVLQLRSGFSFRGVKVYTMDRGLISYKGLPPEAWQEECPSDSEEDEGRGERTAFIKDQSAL

For the sequence CAAKSVCGPVAGNASASA [HC410], the “furin cleavage Z-score” value by setting is: (7.5 min) -0.0296 (inactive); (15 min) 1.97; (30 min) -1.19 (inactive).
The corresponding values for CAVYNHLTPLAGNASASA [HC635] are -0.863 (inactive), 0.0646 (inactive) and -0.69 (inactive).
The corresponding values for CAEEPCHRPSAGNASASA [HC2332] are 0.704 (inactive), 0.583 (inactive) and -1.24 (inactive).
For CARVARSGRDAGNASASA [FS-3115], the “furin cleavage Z-score” value runs as follows: (7.5 min) 2.88; (15 min) 2.99; (30 min) 4.3 (active).
For CARVWRDSFLAGNASASA [FS-2407], in that order: -0.29 (inactive), 1.62 and 0.504 (inactive).
For CARVARSRELAGNASASA [FS-1842], in that order: 4.74 (active), 5.44 (active) and 7.45 (active).
Turning to CAKLKRSHELAGNASASA [FS-2868], the “furin cleavage Z-score” value (7.5 min) was 0.465 (inactive), the “furin cleavage Z-score” value (15 min) is 2.2 and the “furin cleavage Z-score” value (30 min) was determined as 1.3.
For CARVARLLSAAGNASASA [FS-3114], in that order: -1.2 (inactive), 0.294 (inactive) and -1.59 (inactive).
For CAFLKRSGRDAGNASASA [FS-1324], the “furin cleavage Z-score” value was 4.93 (active) (7.5 min), 3.96 (active) (15 min) and 4.12 (active) (30 min).
For CATPAETTVRAGNASASA [HC926], in that order: -0.713 (inactive), 1.4 and -0.157 (inactive).
For CAGALVAFKIAGNASASA [HC1091], in that order: -1.03 (inactive), -0.999 (inactive) and -1.45 (inactive).
Regarding CAMGSSYGFQAGNASASA [HC1464], the “furin cleavage Z-score” value (7.5 min) is 0.332 (inactive), the “furin cleavage Z-score” value (15 min) was -0.28 (inactive) and the “furin cleavage Z-score” value (30 min) was -0.392 (inactive).
With CAEHVRKLRSAGNASASA [FS-990], the “furin cleavage Z-score” value reads like this: (7.5 min) 9.51 (active); (15 min) 9.45 (active); (30 min) 7.69 (active).
The corresponding values for CAEHFRKKRSAGNASASA [FS-1450] are 13.1 (active), 12 (active) and 10.4 (active).
For the sequence CASYFRKKRSAGNASASA [FS-1288], the “furin cleavage Z-score” value runs as follows: (7.5 min) 10.9 (active); (15 min) 10.4 (active); (30 min) 8.85 (active).
For CAVVCCSMSDAGNASASA [HC2091], in that order: -0.81 (inactive), 0.345 (inactive) and -0.759 (inactive).
For CALCECYDAGAGNASASA [HC919], in that order: -0.871 (inactive), 0.625 (inactive) and -1.3 (inactive).
Consider CAGHVKNGTMAGNASASA [HC1179], for which the “furin cleavage Z-score” value reads like this: (7.5 min) 0.572 (inactive); (15 min) 0.821 (inactive); (30 min) 0.846 (inactive).
On to CARIRRDANEAGNASASA [FS-3189], for which the “furin cleavage Z-score” value was 13.3 (active) (7.5 min), 13.5 (active) (15 min) and 9.85 (active) (30 min).
For CARGARGVRVAGNASASA [FS-2929], in that order: -0.658 (inactive), -0.415 (inactive) and -0.385 (inactive).
For CARIRRGTDEAGNASASA [FS-1956], in that order: 12.4 (active), 12.2 (active) and 8.37 (active).
Regarding CAVALSTTGEAGNASASA [HC843], the “furin cleavage Z-score” value was -1.85 (inactive) (7.5 min), -1.96 (inactive) (15 min) and -0.758 (inactive) (30 min).
The corresponding values for CARIRRDVRVAGNASASA [FS-1899] are 8.22 (active), 10.4 (active) and 7.12 (active).
As for CARFSKSADEAGNASASA [FS-2927], the “furin cleavage Z-score” value is -0.221 (inactive) (7.5 min), -0.408 (inactive) (15 min) and -0.912 (inactive) (30 min).
The corresponding values for CARIKKDKKEAGNASASA [FS-2951] are -1.75 (inactive), -0.739 (inactive) and -0.88 (inactive).
Regarding CAEVPCHRPGAGNASASA [HC2416], the “furin cleavage Z-score” value is -0.244 (inactive) (7.5 min), -0.922 (inactive) (15 min) and 0.598 (inactive) (30 min).
For CATKVCGAPPAGNASASA [HC441], in that order: 0.138 (inactive), 0.123 (inactive) and -0.197 (inactive).
For CARPRRGSLRAGNASASA [FS-2502], in that order: -1.01 (inactive), -0.431 (inactive) and 1.07.
For CARPRRRLGPAGNASASA [FS-2503], the “furin cleavage Z-score” value was 0.585 (inactive) (7.5 min), 1.48 (15 min) and 1.2 (30 min).
As to CARPRRSAPKAGNASASA [FS-3200], the “furin cleavage Z-score” value reads like this: (7.5 min) 8.12 (active); (15 min) 8.75 (active); (30 min) 6.05 (active).
Turning to CARPRRGSHPAGNASASA [FS-2359], the “furin cleavage Z-score” value was 0.189 (inactive) (7.5 min), 1.65 (15 min) and 2.41 (30 min).
For CARPRRSAGKAGNASASA [FS-2059], in that order: 6.62 (active), 6.92 (active) and 6.48 (active).
For CARPRRFFPGAGNASASA [FS-1964], in that order: -0.922 (inactive), -0.718 (inactive) and -0.224 (inactive).
For CARPRRSAHRAGNASASA [FS-1863], in that order: 8.93 (active), 9.74 (active) and 8.89 (active).
Regarding CAYVVTSTWVAGNASASA [HC2149], the “furin cleavage Z-score” value is, setting by setting: (7.5 min) 0.323 (inactive); (15 min) -0.464 (inactive); (30 min) -0.44 (inactive).
For CANGVCWTVYAGNASASA [HC698], the “furin cleavage Z-score” value is -1.07 (inactive) (7.5 min), 2.25 (15 min) and -1.18 (inactive) (30 min).
For CANIIMFAPTAGNASASA [HC1576], in that order: -0.25 (inactive), -0.574 (inactive) and -0.569 (inactive).
On to CAARGGRAAIAGNASASA [HC1627], for which the “furin cleavage Z-score” value is 0.309 (inactive) (7.5 min), -1.06 (inactive) (15 min) and 0.234 (inactive) (30 min).
As for CALVGLMALTAGNASASA [HC572], the “furin cleavage Z-score” value is, setting by setting: (7.5 min) -0.292 (inactive); (15 min) -0.497 (inactive); (30 min) -0.985 (inactive).
For CARVGRSLPTAGNASASA [FS-2098], in that order: 8.92 (active), 10.2 (active) and 8.81 (active).
Take CARVGRGVSIAGNASASA [FS-2195]: the “furin cleavage Z-score” value reads like this: (7.5 min) -0.488 (inactive); (15 min) -0.0472 (inactive); (30 min) 2.09.
For CARVCRSDNTAGNASASA [FS-2194], in that order: 2.3, 1.13 and 4.01 (active).
The corresponding values for CARVGRQVVTAGNASASA [FS-2470] are 1.41, 4.05 (active) and 2.16.
For CARVPRDPSTAGNASASA [FS-2620], the “furin cleavage Z-score” value is 0.232 (inactive) (7.5 min), 0.063 (inactive) (15 min) and 1.18 (30 min).
For CARKGRVVIDAGNASASA [FS-2263], in that order: -1.41 (inactive), -0.368 (inactive) and 0.767 (inactive).
The corresponding values for CARVGRSSKQAGNASASA [FS-2838] are 0.0354 (inactive), 0.533 (inactive) and 2.07.
The corresponding values for CARVCCSMSYAGNASASA [HC1993] are -1.56 (inactive), 0.796 (inactive) and 0.275 (inactive).
Turning to CARVGRSVTDAGNASASA [FS-3117], the “furin cleavage Z-score” value by setting is: (7.5 min) 9.08 (active); (15 min) 9.86 (active); (30 min) 8.63 (active).
For CARKGRSEDIAGNASASA [FS-2341], in that order: 0.928 (inactive), 1.18 and -0.197 (inactive).
In the case of CAMALYDVVTAGNASASA [HC1457], the “furin cleavage Z-score” value reads like this: (7.5 min) -0.109 (inactive); (15 min) -0.594 (inactive); (30 min) 1.06.
